# Screening data (PubChem BioAssay)
# Most compounds without a hit are left out; they make up all but 10% or so of the library.
# Six1-Eya2 inh: qHTS Assay for Inhibitors of the Six1/Eya2 Interaction. actives 0.56% (n = 360,000). AlphaScreen GST-Six1/His-Eya2 binding, biochemical; stronger effect = lower value. activity change, % (no concentration beside the values); in the data active = activity change below about -65%; inconclusive = mostly about -30% to -63%; note: % is set by controls: 0 for no effect and ±100 for the full control effect
#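 AlphaScreen with GST-Six1 and His-Eya2 (5X mix: 250 nM and 500 nM), glutathione donor and nickel acceptor beads; buffer 50 mM Tris pH 8.0, 300 mM NaCl, 1 mM TCEP; 1 h at 37 C in the dark.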
# BAZ2B block: qHTS Assay for Inhibitors of BAZ2B; AID 504333, 2011; Potency, µM (titrated, usually from 114 µM), for the others: at the highest dose activity change, negative = inhibition, hits mostly inhibitors; actives 4.4% (n = 360,000); Bromodomain adjacent to zinc finger domain protein 2B (Homo sapiens), Q9UIF8; AlphaScreen BAZ2B-H3K14Ac peptide displacement; note: potency is the fitted concentration of half-maximal effect; % is set by controls: 0 for no effect and ±100 for the full control effect; nearly all actives have a fitted effect of over 60% in size
#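 Complex of BAZ2B and biotin-H3K14Ac (50 nM apiece) forms over 30 min at RT, then faces library compounds up to 110 uM for another 30 min; AlphaScreen beads added, 20 min dark incubation, luminescence read.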
# JMJD2A Tudor: qHTS Assay for Inhibitors of JMJD2A-Tudor Domain; AlphaScreen JMJD2A-Tudor / H3K4me3 peptide binding; Potency, µM (doses to about 114 µM), for inactives: at the top dose activity change, negative = inhibition, actives largely listed as inhibitors; actives 4.4% (n = 390,000); AID 504339, 2011; note: potency is the fitted concentration of half-maximal effect; % is set by controls: 0 for no effect and ±100 for the full control effect; nearly all actives have a fitted effect of over 50% in size
# CtBP-E1A blk: qHTS Assay for Inhibitors of the CtBP/E1A Interaction; activity change, % (no concentration beside the values); CtBP / adenovirus E1A interaction (AlphaScreen); AlphaScreen GST-E1A/His-CtBP binding, 1536-well; stronger effect = lower value; actives 0.49% (n = 340,000); in the data active = activity change below about -65%; inconclusive = mostly about -30% to -63%; note: % is set by controls: 0 for no effect and ±100 for the full control effect
#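 In 5 uL wells, 23 nL compound meets equimolar GST-E1A and His-CtBP (5X stock 125 nM each) for 2 h, 37 °C. Beads (5X, 50 ug/mL) then 1 h, 37 °C, dark.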
# G9a block: qHTS Assay for Inhibitors of Histone Lysine Methyltransferase G9a; Histone-lysine N-methyltransferase EHMT2 (Homo sapiens), Q96KQ7; G9a H3K9 monomethylation, AlphaScreen, 2 h; Potency, µM (top dose mostly 102 µM), inactives show at the highest dose activity, negative = inhibition, usual class: inhibitors; actives 8.8% (n = 350,000); AID 504332, 2011; note: potency is the fitted concentration of half-maximal effect; % is set by controls: 0 for no effect and ±100 for the full control effect; nearly all actives have a fitted effect of over 75% in size
# Target sequence (Q96KQ7 913-1193 limits assumed): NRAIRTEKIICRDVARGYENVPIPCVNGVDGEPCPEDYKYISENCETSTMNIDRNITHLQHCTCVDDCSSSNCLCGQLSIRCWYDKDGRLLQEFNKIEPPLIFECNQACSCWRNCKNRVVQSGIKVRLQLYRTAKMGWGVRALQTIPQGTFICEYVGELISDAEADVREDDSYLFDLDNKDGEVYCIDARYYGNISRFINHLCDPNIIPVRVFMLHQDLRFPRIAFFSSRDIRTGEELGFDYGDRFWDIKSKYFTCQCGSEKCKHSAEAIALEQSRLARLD
#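 G9a (20 nM) preincubated 15 min RT with compounds, then 500 nM biotinylated H3K9 peptide and 20 uM SAM added; 2 h RT reaction. Monomethyl-H3K9 product detected by AlphaScreen with anti-H3K9me1 antibody, streptavidin donor and anti-rabbit IgG acceptor beads.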
# HP1b chromo inh: HTS for Inhibitors of HP1-beta Chromodomain Interactions with Methylated Histone Tails | AlphaScreen HP1-beta / biotin-H3K9me3 peptide binding | Potency, µM (top dose mostly 114 µM), inactives show at the top dose activity change, negative = inhibition, usual class: inhibitors | actives 0.56% (n = 390,000) | AID 540317, 2011; note: potency is the fitted concentration of half-maximal effect; nearly all actives have a fitted effect of over 70% in size
# Target sequence (P83916 whole entry, looked up): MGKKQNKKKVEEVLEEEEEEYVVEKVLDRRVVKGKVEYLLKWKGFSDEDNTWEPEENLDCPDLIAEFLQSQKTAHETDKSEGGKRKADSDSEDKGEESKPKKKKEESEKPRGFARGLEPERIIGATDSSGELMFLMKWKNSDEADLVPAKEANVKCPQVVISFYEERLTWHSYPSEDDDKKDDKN
#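 HP1-beta protein (50 nM final) preincubated 30 min at room temperature with biotinylated H3(1-18)K9me3 peptide (50 nM) in PBS pH 7.4, 0.01% Tween-20, then compound added for 30 min. AlphaScreen streptavidin donor/nickel chelate acceptor beads (10 ug/mL final), 30 min dark, luminescence read.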
# Active calls of the source: *; ? = inconclusive; . = not tested or not shown; ! = a repeat was not active; [ ] = another dose, or the depositor's remark. Unless noted, calls come from the whole dose curve; as a rule, active = well fitted inhibition curve with a large enough effect; inconclusive = small, poorly fitted or top-dose-only effect; inactive = no such curve, though single readings can be large or run the other way.
SMILES,Six1-Eya2 inh,BAZ2B block,JMJD2A Tudor,CtBP-E1A blk,G9a block,HP1b chromo inh
CCc1ccccc1NC(=O)Cn1nnc(-c2nc(-c3ccncc3)no2)c1N,.,-13%,-1%,.,7.1µM*,31%
Cc1ccc2cc(C(c3nnnn3C3CCCC3)N3CCN(c4ccc(F)cc4)CC3)c(=O)[nH]c2c1 (stereo not given),-4,-8%,-8%,2,11µM*,15%
CCOc1ccc(NC(=O)CN(c2cccc(C(F)(F)F)c2)S(C)(=O)=O)cc1,1,-7%,-9%,2,5%,20%
CCOC(=O)C1=C(C)N=c2sc(=Cc3cc(Cl)c(OCC(=O)O)c(Cl)c3)c(=O)n2C1c1cccc(OC)c1 (stereo not given),-7,.,.,-24,.,.
CCN(C(=O)CN1CCCc2ccccc21)c1c(N)n(Cc2ccccc2)c(=O)[nH]c1=O,.,5%,.,.,17%[59 µM],.
Cc1cccc(NS(=O)(=O)c2nnc(NC(=O)C3CCCCC3)s2)c1,-1,6.3µM*!,-15%,-1,8.9µM*!,34%
CCOC(=O)c1c(NC(=O)Cn2nc(C(F)(F)F)cc2C)sc(C)c1C,0,-20%,-15%,0,?,11%
CC(=O)Nc1cccc(-c2ccnc3c2CC(C)(C(=O)Nc2cccc(C(C)=O)c2)O3)c1 (stereo not given),-7,.,.,-8,.,.
O=C(CCc1ccccc1)NNC(=O)COc1ccc(Br)cc1,7,5%,20µM*,-1,23%[59 µM],50µM*
CC(c1ccccc1)C1C(C#N)=C(N)SC(N)=C1C#N (stereo not given),14,12%,?,12,16µM*,23%
O=C(O)Cc1sc(Nc2ccccc2Cl)nc1-c1ccccc1,.,-22%,-19%,.,-4%[59 µM],11%
CC1(C(=O)Nc2cnc3ccccc3c2)CCN1C(=O)C/C=C/c1ccccc1 (stereo not given),-10,.,.,-4,.,.
O=C(NCCCn1ccnc1)C1CCCN(S(=O)(=O)c2ccc(F)cc2)C1 (stereo not given),-2,-11%,13µM*,5,14%[59 µM],23%
CCCCc1nnc(NC(=O)c2ccc3[nH]c(=O)c(=O)[nH]c3c2)s1,-13,-25%,2%,.,53%,22%
COc1ccc(-c2ccnc3cc(C(=O)O)nn23)cc1,-3,?,-5%,-2,-18%,14%
O=C1CCCN1CCCNCC(O)c1ccccc1 (stereo not given),1,?,1µM*,10,-2%,?
C=CCc1cc(OC)ccc1OCCCCn1cncn1,4,50µM*,5.6µM*,.,28µM*,?
O=C1c2ccccc2C(Nc2ccc3c(c2)OCO3)N1Cc1ccco1 (stereo not given),?,45µM*,56µM*,-4,10µM*,?
O=C(Nc1ccc2c(c1)nc1n2CCN(C2CCCCC2)C1)c1ccco1,-14,-11%,-15%[11.4 µM],?,-136%[59 µM],27%
COc1ccc(Nc2nc(N)nc(CSC(=S)N3CCCCC3)n2)cc1,0,71µM*,?,.,?,-16%
CC(=O)Nc1nc(SCc2ccc(Cl)cc2Cl)n[nH]1,1,-20%,-19%,2,0%[59 µM],37%
Cc1cccc(-n2ncc3c(N4CCN(CCO)CC4)ncnc32)c1,.,-1%,-21%,.,-6%[59 µM],13%
